Reference: the supplement of paper PMC7411640
Structures can show the parent of a compound that is named as a salt.

Tested on: MDA-MB-468
Test: phospho-S6 immunofluorescence (DAPI-normalised), per-plate z-score; higher = higher phospho-S6 signal (less pathway suppression)
Details: 24 h
Description: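 GPCR-targeted compound library (MedChemExpress HY-L006) tested on MDA-MB-468 PTEN-null TNBC cells in 384-well plates at 0.1, 1 or 10 uM, combined with vehicle, GDC0941 450 nM or lapatinib 1 uM, for 24 h. Phospho-S6 (S240/244) immunofluorescence normalised to DAPI and expressed as a per-plate z-score; values are the mean of biological triplicates.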

Compound | phospho-S6 immunofluorescence (z-score) (co-treatment: GDC0941 450 nM) | phospho-S6 immunofluorescence (z-score) (co-treatment: lapatinib 1 uM) | phospho-S6 immunofluorescence (z-score) (co-treatment: vehicle)
Fc1ccc(-c2cncc(CN3CCN(c4cccc5c4OCCO5)CC3)c2)cc1 [Adoprazine] (compound 10 µM) | -2.84 | -1.05 | -2.49
Cc1noc(-c2ccc(-c3ccc(CC(=O)O)cc3)cc2)c1NC(=O)O[C@H](C)c1ccccc1 [AM095 (free acid)] (compound 10 µM) | 1.08 | 0.37 | 0.82
Nc1ncnc2c1ncn2C1CCCO1 (stereo unspecified) (compound 10 µM) | 0.45 | -0.67 | -0.21
O=C1CCc2ccc(OCCCCN3CCN(c4cccc(Cl)c4Cl)CC3)cc2N1 [Aripiprazole] (compound 10 µM) | -3.14 | -5.16 | -3.2
CN(C)C(=O)CCSC(SCCC(=O)O)c1cccc(/C=C/c2ccc3ccc(Cl)cc3n2)c1 (stereo unspecified) [MK-571 (sodium salt)] (compound 10 µM) | -0.65 | 0.9 | 1.28
CC(C)C[C@H](NC(=O)[C@@H](COC(C)(C)C)NC(=O)[C@H](Cc1ccc(O)cc1)NC(=O)[C@H](CO)NC(=O)[C@H](Cc1c[nH]c2ccccc12)NC(=O)[C@H](Cc1cnc[nH]1)NC(=O)[C@@H]1CCC(=O)N1)C(=O)N[C@@H](CCCNC(=N)N)C(=O)N1CCC[C@H]1C(=O)NNC(N)=O [Goserelin (acetate)] (compound 10 µM) | -1.26 | 0.37 | 0.21
CN1CCN(C2=Nc3ccccc3Oc3ccc(Cl)cc32)CC1 [Loxapine (succinate)] (compound 10 µM) | 0.7 | 1.22 | -1.15
C[C@@H](NCCCc1cccc(C(F)(F)F)c1)c1cccc2ccccc12 [Cinacalcet (hydrochloride)] (compound 10 µM) | -5.88 | -11.2 | -9.18
CCN(CC)CC#CCOC(=O)C(O)(c1ccccc1)C1CCCCC1 (stereo unspecified) [Oxybutynin] (compound 10 µM) | -0.77 | 0.75 | -0.04
CC(CCc1ccccc1)NCC(O)c1ccc(O)c(C(N)=O)c1 (stereo unspecified) [Labetalol (hydrochloride)] (compound 10 µM) | 0.84 | -0.16 | 0.83
COC(=O)[C@@H]1[C@H]2C[C@H]3c4[nH]c5ccccc5c4CCN3C[C@@H]2CC[C@@H]1O [Yohimbine (Hydrochloride)] (compound 10 µM) | 0.62 | 0.56 | 1.59
OCCNC1CCCc2c1[nH]c1ccc(-c3ccccc3)cc21 (stereo unspecified) (compound 10 µM) | -5.16 | -8.66 | -9.39
CSc1ccc2c(c1)N(CCC1CCCCN1C)c1ccccc1S2 (stereo unspecified) [Thioridazine (hydrochloride)] (compound 10 µM) | -5.09 | -8.27 | -7.88
CC(C)Oc1ccc(-c2nc(-c3cccc4c3CC[C@@H]4NCCO)no2)cc1C#N [Ozanimod] (compound 10 µM) | 0.72 | -0.62 | -0.3
CCc1ccc(OCc2ccccc2C(=O)Nc2ccc3nc(C)cc(N)c3c2)cc1 (compound 10 µM) | -5.98 | -12 | -10.4
CN1CCC[C@@H]1CCO[C@](C)(c1ccccc1)c1ccc(Cl)cc1 [Clemastine (fumarate)] (compound 10 µM) | 0.73 | -3.01 | 1.46

Compound | phospho-S6 immunofluorescence (z-score) (co-treatment: GDC0941 450 nM) | phospho-S6 immunofluorescence (z-score) (co-treatment: lapatinib 1 uM) | phospho-S6 immunofluorescence (z-score) (co-treatment: vehicle)
COc1ccc(N2CCOCC2)c2sc(NC(=O)N3CCC(C)(O)CC3)nc12 [Tozadenant] (compound 10 µM) | 0.02 | 0.77 | 0.82
OCCOCCN1CCN(C(c2ccccc2)c2ccccc2)CC1 [Decloxizine (dihydrochloride)] (compound 10 µM) | 0.55 | -0.6 | -0.19
C[N+]1(C)[C@@H]2CC[C@H]1C[C@@H](OC(=O)C(O)c1ccccc1)C2 (stereo partly specified) [Homatropine (methylbromide)] (compound 10 µM) | 0.87 | 1.2 | 1.2
COc1ccc2[nH]cc(CCNC(C)=O)c2c1 [Melatonin] (compound 10 µM) | -1.25 | 0.24 | -0.21
C/C(=N\NC(=O)C(NC(=O)c1ccccc1)c1n[nH]c(=O)c2ccccc12)c1cccc(Br)c1 (stereo unspecified) (compound 10 µM) | 0.96 | 0.13 | 0.95
C[C@@](N)(C(=O)O)c1ccc(C(=O)O)cc1 (compound 10 µM) | 0.93 | 1 | 0.17
C[C@](N)(Cc1ccc(O)c(O)c1)C(=O)O (compound 10 µM) | -0.58 | 0.11 | -0.1
CCCc1nc(C(C)(C)O)c(C(=O)OCc2oc(=O)oc2C)n1Cc1ccc(-c2ccccc2-c2nnn[nH]2)cc1 [Olmesartan (medoxomil)] (compound 10 µM) | -0.4 | -0.27 | -0.03
N#Cc1ccc2[nH]cc(CCCCN3CCN(c4ccc5oc(C(N)=O)cc5c4)CC3)c2c1 [Vilazodone (Hydrochloride)] (compound 10 µM) | -0.01 | -0.76 | 0.65
CNC[C@H](O)c1ccc(O)c(O)c1 [L-Epinephrine (Bitartrate)] (compound 10 µM) | 0.93 | 2.5 | -0.23
OCC1OC(n2cnc3c(NC4CCCCC4)ncnc32)C(O)C1O (stereo unspecified) [N6-Cyclohexyladenosine] (compound 10 µM) | -0.37 | 1.37 | 0.6
O=C1CCC(c2ccccc2)(C2CCN(Cc3ccccc3)CC2)C(=O)N1 (stereo unspecified) [Benzetimide (hydrochloride)] (compound 10 µM) | 0.5 | -0.15 | 0.11
COCCc1ccc(OCC(O)CNC(C)C)cc1 (stereo unspecified) [Metoprolol (Succinate)] (compound 10 µM) | 0.44 | -0.38 | 1.15
CC(=O)N[C@H](Cc1ccc2ccccc2c1)C(=O)N[C@H](Cc1ccc(Cl)cc1)C(=O)N[C@H](Cc1cccnc1)C(=O)N[C@@H](CO)C(=O)N(C)[C@@H](Cc1ccc(O)cc1)C(=O)N[C@H](CC(N)=O)C(=O)N[C@@H](CC(C)C)C(=O)N[C@@H](CCCCNC(C)C)C(=O)N1CCC[C@H]1C(=O)N[C@H](C)C(N)=O [Abarelix] (compound 10 µM) | 0.77 | 0.65 | -0.38
CC(C)=CCC/C(C)=C/CC/C(C)=C/CSc1ccccc1C(=O)O [Salirasib] (compound 10 µM) | 0.9 | 0.86 | -0.02
NCCCCN(Cc1nc2ccccc2[nH]1)[C@H]1CCCc2cccnc21 [AMD-070 (hydrochloride)] (compound 10 µM) | -4.2 | -3.44 | -3.01
